PKA-R1A activ: activates the PKA-R1A holoenzyme complex. 340,000 tested, 0.083% active. P00514+P68181. activation, % at 11.4 µM. PKA-R1A dissociation, Cy5-IP20 fluorescence polarization; scaled: DMSO 0%, 113 µM cGMP 100%. AID 504707;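 active = percent activation above the mean of all tested compounds plus 3 SD, cut at about 19% in these data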;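 note: higher means more PKAc released from R1A so a rise in polarization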
MsrA inhibitor: bovine MsrA inhibition | inhibition, % at 15.5 µM | purified bovine MsrA, absorbance read-out | 360,000 tested, 0.75% active; in the data active = inhibition above about 4.5%;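 note: 0% = vehicle wells with enzyme and 100% = reference inhibitor wells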
PKA-R2B act: PKA-R2B complex activation | AID 504700 | P22694+P31323 | PKA-R2B holoenzyme dissociation, Cy5-IP20 fluorescence polarization; R2B truncated from residue 108, S112A mutant; 0% DMSO only, 100% 113 µM cGMP | 340,000 tested, 0.079% active | activation, % at 11.4 µM;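 active = activation above a cutoff set at the mean over all compounds plus 3 SD, cut at about 18% in these data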;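 note: higher means more holoenzyme dissociation and a rise in polarization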
Target sequence (P31323 whole entry, looked up, other chains not shown, the tested form may be a part): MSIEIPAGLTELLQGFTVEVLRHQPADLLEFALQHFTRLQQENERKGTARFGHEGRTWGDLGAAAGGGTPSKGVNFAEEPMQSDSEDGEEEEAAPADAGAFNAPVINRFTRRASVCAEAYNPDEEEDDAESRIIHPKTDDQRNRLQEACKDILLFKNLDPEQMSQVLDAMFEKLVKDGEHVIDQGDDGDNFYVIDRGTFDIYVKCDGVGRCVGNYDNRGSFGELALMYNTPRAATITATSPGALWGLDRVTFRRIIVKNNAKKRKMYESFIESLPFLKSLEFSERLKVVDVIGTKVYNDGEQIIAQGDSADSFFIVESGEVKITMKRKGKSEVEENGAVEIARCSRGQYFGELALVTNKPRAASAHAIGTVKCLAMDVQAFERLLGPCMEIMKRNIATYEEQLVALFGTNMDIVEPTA
MsrA act: activates bovine MsrA enzyme; 360,000 tested, 0.3% active; activation, % at 10.6 µM; purified bovine MsrA, absorbance read-out; AID 602163; in the data active = activation above about 7.5%;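 note: 0% = vehicle and 100% = reference activator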
* marks the source's active call; other numbers are inactive results; x = no result shown. Hits are enriched below; roughly 1.1% of the tested compounds scored in any of these assays.

SMILES	PKA-R1A activ	MsrA inhibitor	PKA-R2B act	MsrA act
CCOc1ccc(C2C(C#N)=C(N)Oc3nc[nH]c(=O)c32)cc1 (stereo unspecified)	1	0	-16	-8
COc1ccc(N2CCN(C(=O)C(=O)c3cn(CC(=O)N4CCOCC4)c4ccccc34)CC2)cc1	5	2	7	0
CC(/C=C/c1ccc(C)o1)=C\C(=O)O	3	2	-8	20*
Cc1cc(N2CCN(CC(C)(C)O)C[C@H]2C)ccc1N1CCN(CC(C)(C)O)[C@@H](C)C1	x	1	x	x
Cc1ccc2nc(SCC(=O)Nc3cccc(F)c3)nc(=O)n2c1	5	5.1*	8	-4
CC(=O)Nc1ccc(S(=O)(=O)C(C#N)c2nc3ccccc3nc2NCCCO)cc1 (stereo unspecified)	-3	4.6*	-2	-6
CC(C)Oc1ccc(-c2cc(C(=O)NCCN3CCOCC3)c3ccccc3n2)cc1	-5	4.6*	4	1
COCc1cc(Sc2ccc(Cl)cc2)nc(-c2ccccc2)n1	13	0	4	-3
COc1cc(/C=N/NC(=O)c2ccc3c(c2)OCCO3)c(Br)c(Br)c1O	-3	3	-7	-4
C/C(=N\NS(=O)(=O)c1ccc([N+](=O)[O-])cc1)c1ccc(NC(=O)c2ccco2)cc1	-2	4.6*	0	-4
COC(=O)[C@]12C[C@H](CC(=O)NCc3cccc(C(F)(F)F)c3)C(=O)N(CCC3=CCCCC3)C1=C[C@H](C(C)(C)C)O[C@@H]2C	x	1	x	x
O=C(/C=C/c1ccco1)NC(=S)NNC(=O)c1ccco1	5	6.6*	2	-14
CCOC(=O)c1nnn(-c2nonc2N)c1CSc1ccccc1	2	1	11	-5
COC(=O)C1C(=O)C2=C(CC1C)NC(C)=C(C(=O)OC(C)C)C2c1ccc(OC)c(O)c1 (stereo unspecified)	20*	1	12	-6
O=C(/C=C/c1ccc2c(c1)OCO2)Nc1c(C(=O)O)[nH]c2ccccc12	-8	4.7*	-9	-2
CCOC(=O)c1ccc2cccc(C)n2c1=O	0	x	-3	-10
O=Cc1ccc(-c2ccc([N+](=O)[O-])cc2Cl)o1	-8	5.5*	8	3
CN(C)c1ccc(/C=C(\NC(=O)c2ccccc2)C(=O)NCc2ccncc2)cc1	-1	4.7*	-5	-4
COc1cccc(/C=N/NC(=O)c2[nH]c(C)c(C(=O)N/N=C/c3cccc(OC)c3O)c2C)c1O	-4	5.0*	-8	-8
C/C=C/C=C/C(=O)c1cc(C)c(OC(=O)CNC(=O)OC(C)(C)C)c(C)c1O	x	0	x	x
CC1CC(=O)C2=C(C1)Nc1ccccc1N(C(=O)COc1ccccc1)C2c1ccco1 (stereo unspecified)	-13	3	8	-8
Cc1ccc(-c2cc(C(=O)O)c3sc(N4CCCCC4)nc3n2)cc1	0	2	-5	0
C(=N\n1cncn1)/c1ccc(N2CCOCC2)cc1	4	5.3*	-6	-18
Cc1cc(Br)cn2c(Cc3ccccc3C(F)(F)F)c(-c3ccco3)nc12	x	1	x	x
O=C(CSC1=NCCS1)NC(c1ccccc1)c1ccccc1	19*	-1	3	-2
SMILES	PKA-R1A activ	MsrA inhibitor	PKA-R2B act	MsrA act
C#CCOCCOCCOCCNc1nc(N2CCN(C(=O)[C@H]([C@@H](C)CC)n3cc([C@@H](N)CO)nn3)CC2)nc(N2CCN(C(=O)[C@H](CCCCN)n3cc([C@@H](N)CO)nn3)CC2)n1	-5	1	-15	-9
CC(=C/C(=O)O)/C=C/c1ccc(Cl)o1	4	1	5	-5
O=C(/C=C/c1ccc2c(c1)OCO2)N1CCN(c2n[nH]c(=O)[nH]c2=O)CC1	-4	4.6*	-4	0
COC(=O)CSc1nc2sc3c(c2c(=O)n1-c1ccc(OC)cc1)CCN(C)C3	-4	2	10	-13
Cc1ccc(Cl)cc1NC(=O)N(C)CCOC(=O)Nc1cccc(Cl)c1	x	1	x	x
COc1cc(C(=O)Nc2cccc(S(=O)(=O)N3CCCC3)c2)c([N+](=O)[O-])cc1OC	-5	4.6*	-7	-2
COC(=O)c1cc2c(c3c4cc(C)ccc4n(S(=O)(=O)c4ccc(OC)cc4)c13)C(=O)N(Cc1ccccc1)C2	x	1	x	x
CCOC(=O)C1=C(Nc2ccc(Br)cc2)C(=O)N(CC)C1	x	3	x	x
COC(C/C=C/[C@H](O)[C@H](C)OCc1ccccc1)OC	-17	1	-3	3
O=C(Cn1cc(COc2ccc(Br)cc2[N+](=O)[O-])nn1)c1ccc(O)cc1	-4	4.6*	4	-5
Cc1cc(N2CCN(C(=O)OC(C)(C)C)C[C@H]2C)ccc1N1CC[C@@H](O)C1	x	0	x	x
COc1ccc(CCNC(=O)C2CCN(S(=O)(=O)c3ccc(OC)c(OC)c3)CC2)cc1OC	1	-1	-2	-2
COC(=O)c1cc2c(c3c4cc(C)ccc4n(S(=O)(=O)c4cccc(C)c4)c13)C(=O)N(C)C2	x	0	x	x
COC(=O)N1C[C@H](OC(=S)Nc2ccc(OC)cc2OC)[C@H]2C[C@@H]1c1ccccc1O2	x	-1	x	x
C#Cc1ccc([C@H]2C=C(C(=O)NCc3nc4ccccc4[nH]3)O[C@@H](OCc3ccc(CO)cc3)C2)cc1	-14	2	3	-13
Cc1c(NC(=S)N/N=C/c2ccc(O)cc2)c(=O)n(-c2ccccc2)n1C	9	4.8*	-6	-3
CCOC(=O)C1CCN(C2=NC(=O)/C(=C/c3ccc(Cl)cc3)S2)CC1	-1	4.7*	-5	-3
COc1ccc(C(=O)Nc2ccccc2-c2nnn(CC(=O)Nc3ccc4c(c3)OCCO4)n2)cc1	0	0	-11	8.5*
CC1C/C(=C\c2cccnc2)C(=O)/C(=C/c2cccnc2)C1 (stereo unspecified)	-9	5.2*	-3	-10
C/C(=N\NC(=O)c1ccc(O)cc1)c1cc2ccccc2o1	-5	4.6*	10	-4
COc1cc(/C=N/NC(=O)c2sc(N)c(C#N)c2C)ccc1O	-1	8.4*	2	-16
O=C(Nc1ccc(O)cc1)c1cc2ccccc2c(=O)s1	5	4.7*	0	1
CC1CCN(C2(O)C(=O)Nc3ccc([N+](=O)[O-])cc32)CC1 (stereo unspecified)	-1	6.6*	0	-13
COC(=O)c1ccc(C(=O)N=c2sccn2C)cc1	-2	1	12	-4
CCOC(=O)C1=C(COC(=O)c2ccc([N+](=O)[O-])s2)NC(=O)NC1C (stereo unspecified)	8	3	5	19*
SMILES	PKA-R1A activ	MsrA inhibitor	PKA-R2B act	MsrA act
O=C(NCCN1CCOCC1)c1cc(-c2ccc(F)cc2)nc2ccccc12	-8	0	-17	-6
COc1ccc(C2=Nn3c(nnc3-c3ccccc3OC)SC2)cc1OC1CCOC1 (stereo unspecified)	-5	4.6*	-4	-2
CC(OC(=O)CCc1ccccc1)C(=O)Nc1ccc(Cl)cn1 (stereo unspecified)	-11	-2	-9	3
C/C(=N/Nc1ccc(C(=O)O)cc1)c1ccc(O)c(O)c1O	2	4.6*	-12	-9
COc1ccc(/C=N/Nc2ccccn2)cc1OC	x	4.6*	x	-5
CCOC(=O)C(C)N1N=C(/C=C/c2ccc(OC)cc2)CCC1=O (stereo unspecified)	10	6.1*	14	-8

Screening data: PubChem BioAssay, The Scripps Research Institute Molecular Screening Center
